Assay outcomes from PubChem BioAssay.
This excerpt belongs to a sample that is enriched for hits.
ERK EGF block: blocks ERK signaling stimulated by EGF; Potency, µM (doses to about 11.5 µM), inactives show at the highest dose activity change, negative = inhibition, hits mostly inhibitors; 130,000 compounds, 0.41% hits; HEK293-V1b, EGF-stimulated phospho-ERK AlphaScreen; active = well fitted inhibition curve with a large enough effect;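 also: plate controls were stimulated vehicle wells for no effect and unstimulated vehicle basal for full effect; nearly all actives have a fitted effect of over 55% in size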
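After overnight plating in 1% FBS, HEK293-V1b cells received test compound for half an hour, then a 5 min pulse of EGF (25 nM); ERK phosphorylation in lysates was read by bead-based AlphaScreen.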
An asterisk follows results filed as active; ! = a repeat was not active; [ ] = dose if it differs, or a comment. Potency is read from the fitted curve at half-maximal effect.

SMILES | ERK EGF block
COc1ccc(N2C(=O)/C(=C/N(C)C)NC2=S)cc1 | 1.7%[57.5 µM]
COc1ccc2oc(-c3ccc(O)cc3)cc(=O)c2c1 | 2.8%
COCCNc1nc(C)nc2c1nc(-c1ccccc1)n2C1CCN(Cc2ccccc2)C1 (stereo not drawn) | 3.6%
Cc1nn(-c2nnc(NCc3ccccc3)nn2)c(C)c1Br | 22.4µM*
c1cncc(CNc2ncnc3ccc(-c4cccnc4)cc23)c1 | 10.9%
CN(C)CCCO[C@H]1[C@@H]2OC(C)(C)O[C@@H]2O[C@@H]1[C@H](O)CO | 3.7%[25.7 µM]
O=c1c2[nH]c3ccc(F)cc3c2ncn1CCC1=CCCCC1 | -1.4%[57.5 µM]
Cc1ccnc(NC(c2ccsc2)c2ccc3ccc(C)nc3c2O)c1 (stereo not drawn) | 31.6µM*
CCOc1ccc(C(=O)NC2=NCCS2)cc1 | -2.1%
COc1ccc(NC(=O)CNC(=O)c2ccc([N+](=O)[O-])cc2)cc1 | 4.6%
CCCCC/C=C\C/C=C\CCCCCCCCCC(=O)NCCCC(=O)O | 5.2%
C=CC(C1=CC(=O)C(OC)=C(OC)C1=O)c1ccccc1 (stereo not drawn) | 34.9%
COc1ccccc1C1OC(=O)CC1C(=O)OC[C@@H]1CCCN2CCCCC12 (stereo partly drawn) | -7.3%
CC(C)CC(=O)/C(=C\c1ccc(Cl)cc1Cl)n1cncn1 | 28.2µM*
Cc1ccc(C(=O)c2cc3ccccc3o2)cc1[N+](=O)[O-] | 22.4µM*
CC(C)C[C@@H](CC(=O)N[C@@H](CCC(=O)O)CC(=O)O)NC(=O)[C@@H]1CNCC[C@H]1NC(=O)C[C@@H](NC(=O)C[C@H](CO)NC(=O)[C@@H]1CCCC[C@H]1N)C(C)C | -22.3%
CN1CCC2(CCN3CCc4c(oc5ccccc45)C3C2)N(C)C1=O (stereo not drawn) | 17.4%
CN1/C(=C/c2cc[n+](C)c3ccccc23)C=Cc2ccccc21 | 10µM*
O=C(Nc1cccc(Br)c1)c1ccc(OC2CSC2)cc1 | 25.1µM*
O=C1c2cccc3cccc(c23)N1Cc1ccc(F)cc1 | -3.3%
CC(=O)[C@H](CC(C)C)NC(=O)[C@@H](CC(C)C)NC(=O)[C@H](CC(C)C)NC(=O)OCc1ccccc1 | -18.1%
COc1ccc(C(=O)N2CCC3(CCCN(c4ccc(-c5ccccc5)cc4)C3)CC2)cc1 | -3.0%
COC(=O)c1nnc(N[C@@H](Cc2c[nH]c3ccccc23)C(=O)OC)nc1C(=O)OC | -3.3%
COC(=O)/C(C#N)=C1/C=Cc2ccccc2N1C | -5.5%
COc1ccc(N2CCC(CNC(=O)Nc3ccc(C)c(C)c3)C2)cc1 (stereo not drawn) | 3.3%
SMILES | ERK EGF block
Cn1c(O)c(C=Nc2ccc(N3CCOCC3)cc2)c(=O)n(C)c1=S | -2.8%
Cc1ccc(NC2=C(NC(=O)c3ccccc3)C(=O)c3ccccc3C2=O)cc1Cl | 15.8µM*
COC(=O)C1(C(=O)OC)CC(CO)C(=O)[C@H]1c1ccccc1 (stereo partly drawn) | 4.0%
COc1ccc(C(=O)/C=C/Nc2ccc([N+](=O)[O-])cc2)cc1 | 0.5%
O=[N+]([O-])c1ccc(N/N=C2\CC3CC=CC23)cc1 (stereo not drawn) | -13.3%
C=CCNC1=C(Cl)C(=O)c2ccccc2C1=O | -8.1%
C[C@@H](O)C#C[Si](C)(C)c1ccccc1 | -1.2%
CCC/C=C(\CCC)C(NC(=O)Oc1ccc(F)cc1)c1ccc(C(=O)OC)cc1 (stereo not drawn) | 1.6%
Cc1nc(N2CCOCC2)c2nc(-c3ccccc3)n(CCCN3CCCCC3C)c2n1 (stereo not drawn) | -0.4%
CC(C)C(=O)NC(=S)Nc1ccc(CN2CCOCC2)cc1 | -6.6%
O=C(O)c1ccc(NC2=C(Cl)C(=O)c3ccccc3C2=O)cc1 | 10µM*
CCCCCCCCNC(C)C(O)c1ccc(SC(C)C)cc1 (stereo not drawn) | 35.5µM*!
CCN1CCCC1Cn1c(-c2ccccc2)nc2c(NCCOC)nc(C)nc21 (stereo not drawn) | 3.2%
CC(C)C[C@@H](CC(=O)N[C@H](CC(=O)N[C@@H]1CCNC[C@H]1C(=O)N[C@H](CC(=O)N[C@@H](CCC(=O)O)CC(=O)O)CC(C)C)C(C)C)NC(=O)[C@@H]1CCCC[C@H]1N | -3.3%
C[C@@]12CCC(=O)C[C@@H]1CC(=O)[C@H]1[C@H]3CCC[C@]3(C)C(=O)C[C@@H]12 (tested in a mixture with another compound) | 19.8%[25.7 µM]
COc1ccc(-c2nc(CN3CCN(c4cc(C)nc(C)c4)CC3)c(C)o2)c2ccccc12 | -15.5%
N#CCCCS(=O)(=O)c1nnnn1C1CCCCC1 | 2.3%
COc1ccc(NC(=S)c2ccc(N(C)C)cc2)cc1 | -3.8%
O=C1C(Cl)=C(NCCN2CCCCC2)C(=O)c2ccccc21 | 5.3%
Cc1ccc(C(=O)N/C(=C/c2ccco2)C(=O)O)cc1 | -4.3%
COc1cccc(CNC(=S)Nc2cc(C)cc(C)c2)c1 | -3.2%
O=C(c1ccncc1)N1CCC[C@@]2(CCN(c3ccccc3)C2)C1 | 0.9%
CC(=O)N[C@H](C(=O)O)C(C)(C)SN=O | 2.3%
Brc1ccc2c(c1)c1cc(Br)ccc1n2CC1CO1 (stereo not drawn) | 6.9%
Cc1ccc(/C=C2\SC(=S)N(CCCC(=O)NNC(=O)c3ccccc3O)C2=O)cc1 | 3.5%[57.5 µM]
SMILES | ERK EGF block
CCOc1ccccc1/C=C/C(=O)c1ccc(Cl)cc1 | -8.7%
CC(C)(C)NC(=O)[C@@H]1C[C@H]2CCCC[C@@H]2CN1C[C@H](O)[C@H](Cc1ccccc1)NC(=O)[C@@H](CC(N)=O)NC(=O)c1ccc2ccccc2n1 | -10.1%[25.7 µM]
CCNc1ncc2nc(-c3ccccc3)c(=O)n(-c3ccc(OC)cc3)c2n1 | -14.1%
Cc1cc2ccc(=O)oc2cc1OC[C@@H](O)C(C)(C)O | 1.7%
CC(C)c1ccc(/C=C/C(=O)Nc2ccc(CN3CCOCC3)cc2)cc1 | 35.5µM*
Fc1cccc(Nc2ncnc3[nH]ncc23)c1 | 25.1µM*
CNC(=O)[C@H](C)/C=C(\c1cccnc1)C(NC(=O)OCc1ccccc1)c1ccc(C(=O)OC)cc1 (stereo partly drawn) | -2.0%
Cc1cccc(Nc2ccc(NCc3ccccc3)nn2)c1 | 1.5%
Cc1cc(C)cc(-c2cc3c(c(-c4c(O)c(-c5cc(C)cc(C)c5)cc5c4CCCC5)c2O)CCCC3)c1 | -6.1%
NCCC[C@@H](CC(=O)N[C@@H]1CCCC[C@H]1C(=O)N[C@H](CC(=O)N[C@@H](CCC(=O)O)CC(=O)O)Cc1c[nH]c2ccccc12)NC(=O)C[C@H](CO)NC(=O)[C@@H]1CNCC[C@H]1N | -13.4%
COC(=O)[C@@H](NC(=O)O[C@H]1C(=O)c2cc(OC)ccc2O[C@@H]1c1ccc(OC)c(Br)c1)C(C)C | 2.2%
COc1ccc(-c2cc(C(=O)NN)[nH]n2)cc1 | 0.8%
O=C(OC(c1ccccc1)c1nccc2ccccc12)c1cc([N+](=O)[O-])cc([N+](=O)[O-])c1 (stereo not drawn) | 15.8µM*
COc1ccc(-c2csc3ncnc(Nc4ccc(O)cc4)c23)cc1 | 28.2µM*
CCCCC/C=C\C/C=C\CCCCCCCC(=O)NCCCC(=O)O | 7.4%
CCC(C)C1=CC(=Nc2c(C)n(C)n(-c3ccccc3)c2=O)C=C(C(C)CC)C1=O (stereo not drawn) | 15.8µM*
O=C(NC(c1ccccc1)c1ccccn1)c1cccc([N+](=O)[O-])c1 (stereo not drawn) | 10.5%
COc1ccc(C(=O)[C@]2(C)C=C(c3ccc(OC)cc3)[C@H](C)C2)cc1 | -0.1%
